HT1080 IDH1KD tx: kills HT-1080 cells with IDH1 knockdown; HT-1080 IDH1 knockdown viability, ATP luminescence, 48 h; Potency, µM (titrated, usually from 46.1 µM), actives largely listed as cytotoxic; actives 2% (n = 360,000); AID 686971
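IDH1KD HT-1080 cells, 750/well, RPMI + 5% FBS; compound pinned after 2 h settling; 48 h, 37 °C; CellTiter-Glo luminescence; % activity normalised to DMSO and no-cell wells; curves fitted, classed by r2 and efficacy.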
DT40 TDP1 no CPT: qHTS for Inhibitors of human tyrosyl-DNA phosphodiesterase 1 (TDP1): qHTS in cells in absence of CPT; DT40 Tdp1-/- hTDP1 cells, no CPT, ATP luminescence, 48 h; Potency, µM (top dose mostly 46.2 µM), actives largely listed as inhibitors; actives 15% (n = 420,000); also: nearly all actives have a fitted effect of over 55% in size
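Cells were dispensed at 400 per well, compounds added by pin tool, plates incubated ≥48 hr at 37 °C, then CellTiter-Glo added for 30 min at room temperature before luminescence reading. Line: DT40 Tdp1-/- complemented with hTDP1; camptothecin omitted.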
TDP1 cell CPT: growth inhibition of DT40 Tdp1-/-;hTDP1 cells with camptothecin (screen for TDP1 inhibitors). chicken DT40 Tdp1-/-;hTDP1 cells + 20 nM CPT, ATP luminescence, 48 h. Potency, µM (doses to about 46.2 µM), usual class: inhibitors. actives 12% (n = 420,000). AID 686979; also: nearly all actives have a fitted effect of over 55% in size
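Cell growth measured by CellTiter-Glo luminescence after a minimum 48 h, 37 C compound exposure with 20 nM CPT in Tdp1-knockout DT40 cells stably expressing hTDP1, seeded 400/well; qHTS titration format.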
IL-1B inflam inh: blocks inflammasome-driven IL-1 beta release. actives 4.7% (n = 360,000). activity change, % at 57.5 µM. THP-1 LPS/ATP IL-1B secretion, AlphaLISA, 16 h; hits give low values; in the data active = activity change below about -50%; inconclusive = mostly about -30% to -49%
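Secreted IL-1B measured by AlphaLISA bead assay after 16 h compound exposure of THP-1 cells; compounds (final up to 57.5 uM) added 1 h before LPS (250 ng/mL) and ATP (1.25 mM) stimulation; lower signal means less secretion.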
HT1080NT lethal: kills 2HG-producing HT-1080-NT fibrosarcoma cells | HT-1080-NT fibrosarcoma viability, CellTiter-Glo ATP luminescence, 48 h | actives 1.6% (n = 360,000) | Potency, µM (top dose mostly 46.1 µM), usual class: cytotoxic;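 also: NT is the 2HG producing partner of a matched IDH1 knockdown line; nearly all actives have a fitted effect of over 55% in size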
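Read-out is CellTiter-Glo luminescence after 10 minutes at room temperature, following 48 hours' compound treatment of HT-1080-NT cells (750 cells/well, RPMI, 5% FBS, 37 degrees C).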
Hits are given with their value; i = inactive; ? = inconclusive; nt = no result given; ! = not confirmed by another sample. An excerpt weighted towards active compounds, which were near 19% of everything screened. Unless noted, calls follow the shape of the dose curve; as a rule, active = well fitted curve in the direction sought with a large enough effect; inconclusive = small, poorly fitted or top-dose-only effect, or another doubt; inactive = no such curve, though single readings can be large; an effect the other way counts as inactive or inconclusive.

SMILES	HT1080 IDH1KD tx	DT40 TDP1 no CPT	TDP1 cell CPT	IL-1B inflam inh	HT1080NT lethal
COc1cc([N+](=O)[O-])ccc1NC(=O)C[n+]1ccccc1C	i	i	i	i	i
Cc1cc(C)cc(Oc2nc(-c3ccccc3)cc(C)c2S(C)(=O)=O)c1	?	?	?	i	?
Cc1ccc2cc(CN(CC3CCCO3)C(=S)Nc3ccccc3)c(=O)[nH]c2c1 (stereo not drawn)	?	15µM	?	?	?
CCOC(=O)c1c(C#N)c(SCC(=O)Nc2ccc(OC)cc2)nc2c1CN(CC)CC2	i	i	i	i	i
O=C(Cn1c(=O)oc2cccnc21)Nc1ccc(C(F)(F)F)cc1	i	i	i	i	i
NNC(=O)c1cnn(-c2ccccc2)c1-n1cccc1	?	i	i	i	?
CCN(CC)S(=O)(=O)c1cc(OC)ccc1N=Nc1ccc(O)c2ncccc12	?	?	7.3µM	i	?
Cc1ccc(Cl)c(NC(=O)COC(=O)c2ccccc2C(=O)c2ccc(Cl)c([N+](=O)[O-])c2)c1Cl	?	10.3µM	i	-105.1	?
CCOc1ccc(NC(=O)CCN2C(=O)c3ccccc3C2=O)cc1	i	i	i	i	i
O=C(Nc1ccccc1)c1nc(S(=O)(=O)Cc2ccccc2F)ncc1Cl	nt	1.1µM	1.1µM	nt	nt
Cc1ccc(-n2nc3c(N4CCCC(C(=O)NCc5ccc(Cl)cc5)C4)nnc(C)c3c2C)cc1 (stereo not drawn)	nt	18µM	9.2µM	nt	nt
CSC1=N/C(=C/c2cccnc2)C(=O)N1Cc1ccccc1	i	?	i	nt	i
CC(C)C(=O)Nc1ccccc1OCc1cc(=O)n2ccccc2n1	nt	i	i	nt	nt
CCOC(=O)CN1C(=O)C(=O)c2cccc(C)c21	i	?	?	i	i
C=Cn1cc[n+](CC(=O)c2ccc(Br)s2)c1	i	?	i	i	i
COc1ccccc1N1CCN(C(=O)c2c3c(nc4ccccc24)C(=O)N(C2CCCCC2)C3)CC1	nt	20.6µM	13µM	nt	nt
CCOC(=O)Cc1csc(NC(=O)CSc2ncnc3c2cnn3-c2ccc(OC)cc2)n1	i	15µM	?	i	i
COc1cccc(CNC(=O)c2c(OC)cc(=O)n3c2CCN(C(=O)c2ccc(Cl)cc2)CC3)c1	nt	i	i	nt	nt
CCCN(C(=O)COC(=O)CCOc1ccc(C)cc1)c1c(N)n(Cc2ccccc2)c(=O)[nH]c1=O	?	?	?	i	?
Cc1ccc(C)c(NC(=O)c2ccccc2O)c1	?	9.2µM	8.2µM	i	?
O=C(Nc1ccc2c(c1)CCC2)c1ncoc1-c1ccccc1F	i	?	i	-73.9	i
Cc1cc(N2CCCCC2)n2ncc(-c3ccccc3)c2n1	i	29µM	?	i	i
COC(=O)C(Cc1ccccc1)NC(=O)c1cccc(S(=O)(=O)N(C)C)c1 (stereo not drawn)	i	i	i	-89	i
CC(OC(=O)Cc1n[nH]c(=O)c2ccccc12)C(=O)N(C)c1ccccc1 (stereo not drawn)	?	16µM	8.2µM	i	?
CCN(CC)S(=O)(=O)c1cccc(C(=O)OCC(=O)NCCN2C(=O)CSC2=O)c1	i	i	i	i	i
SMILES	HT1080 IDH1KD tx	DT40 TDP1 no CPT	TDP1 cell CPT	IL-1B inflam inh	HT1080NT lethal
CCN(C(=S)Nc1cccc2ccccc12)c1ccccc1	i	10µM	?	i	i
N#Cc1c(N)nc2c3c(sc(=N)c2c1N)NC(=O)CC3c1ccccc1 (stereo not drawn)	?	?	i	?	?
O=C(O)c1cccc(-n2sc3ccccc3c2=O)c1	i	?	?	-107	i
CC1=C(C(=O)N2CCCCCC2)CC(CC(=O)NCCCN(C)C)C(=O)N1Cc1ccccc1 (stereo not drawn)	i	i	i	i	i
CC1=C(C(=O)N2CCOCC2)CC(CC(=O)NCc2cccs2)C(=O)N1Cc1ccc(C(C)(C)C)cc1 (stereo not drawn)	i	?	15µM	i	i
CCNc1ccc(Br)cc(C(=O)/C=C/c2ccc(Cl)cc2Cl)c1=O	?	9.2µM	10µM	-98	?
C=C1CCC[C@]2(C)C[C@H]3OC(=O)C(CNC(C)(CO)CO)[C@H]3CC12 (stereo partly drawn)	?	20.6µM	?	-96.2	i
CCCc1cc(=O)oc2cc(OCC(=O)NCCc3c[nH]c4ccccc34)ccc12	?	16µM	23µM	i	?
Cc1nc2ccccc2n1/N=C/c1ccc([N+](=O)[O-])o1	10µM	2.9µM	1.8µM	-97	13µM
Cc1ccccc1Nc1nc(N)c2ccccc2n1	16µM	?	?	-96	?
COc1cccc(OC)c1C(=O)Nn1c(-c2cccs2)nc2ccccc2c1=O	i	?	i	i	i
COc1cccc(CNC(=O)c2ccc(CS(=O)c3ccccc3)o2)c1 (stereo not drawn)	i	i	i	i	i
BrC(/C=N/N1CCN(Cc2ccccc2)CC1)=C/c1ccccc1	i	6.51µM	13µM	-81.5	i
COC(=O)c1ccc(/C=N\NC(=O)c2c(C)nc3ccc(Cl)cn23)cc1	i	10µM	?	i	i
CCn1nc(C(=O)N2CCN(Cc3nc4ccccc4s3)CC2)c2ccccc2c1=O	i	?	?	i	i
CCN1CCC[C@H]1CNC(=O)c1c(OC)ccc(Br)c1OC	i	30µM!	33µM!	i	i
Cc1cc(=O)oc2ccc(OCc3ccccc3)cc12	i	?	?	i	i
COc1ccc(C(O)c2ncc(-c3cccc(C(F)(F)F)c3)[nH]2)cc1 (stereo not drawn)	i	?	?	i	i
COc1ccc(-c2csc3nc(C)nc(N4CCCCC4)c23)cc1OC	?	15µM	?	i	16µM
Cc1ccccc1C(=O)c1cccn1CC(=O)NCCN1CCN(c2cccc(C)c2C)CC1	21µM	8.2µM	16µM	?	23µM
COc1ccc(NC(=O)CN2CCC(C)CC2)cc1	i	i	i	i	i
Cc1ccc(/C=C2\SC(=S)N(CCC(=O)N3CCCCC3)C2=O)cc1	i	21µM	?	i	i
CCOC(=O)c1c(C)[nH]c(C)c1S(=O)(=O)N1CCC(C(=O)Nc2ccc(C)cn2)CC1	nt	i	i	nt	nt
O=c1[nH]c2cc3c(cc2cc1C(c1nnnn1Cc1ccccc1)N1CCCCCC1)OCCO3 (stereo not drawn)	i	?	16µM	i	i
CCOC(=O)N1CCN(C(=O)c2cccn3c(=O)c4cc(Cl)ccc4nc23)CC1	i	i	i	i	i
CCCc1nc2c3ccccc3ccn2c1Cc1ccccc1	?	21µM	18µM	i	?
O=C(O)CCC(=O)OCCN(Cc1ccc(Oc2ccc([N+](=O)[O-])cc2)cc1)C(=O)C(Cl)Cl	i	?	18µM	i	i
Cc1ccc(S(=O)(=O)N2CCCCC2CCNC(=O)C(=O)NC2CC2)cc1 (stereo not drawn)	i	?	?	i	i
C/C(=N\NC(=S)Nc1cc(S(=O)(=O)N2CCOCC2)ccc1Cl)c1ccccc1F	?	2.3µM	3.3µM	i	i
